Results from PubChem BioAssay (NCI).
The panel holds about 83,000 compounds, 20% with a hit somewhere; the sample as a whole holds those more often.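 In brief: 96-well plates, 48 h treatment, single concentration, percent growth endpoint.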 Values without a mark were called inactive. The source made the active and inactive calls. How the source made its calls: active means growth percent below 10; inactive means the rest.

Key:
Assay in all cases: NCI-60 one-dose screen, 48 h (100 = growth as untreated, 0 = no growth, -100 = all killed)
Details in all cases: 10 µM unless noted
SK-MEL-2 melanoma = test system: SK-MEL-2 melanoma
EKVX NSCLC = test system: EKVX NSCLC
SN12C renal = test system: SN12C renal
UO-31 renal = test system: UO-31 renal
TK-10 renal = test system: TK-10 renal
ACHN renal = test system: ACHN renal
CAKI-1 renal = test system: CAKI-1 renal
A498 renal = test system: A498 renal
CCRF-CEM leukemia = test system: CCRF-CEM leukemia
MOLT-4 leukemia = test system: MOLT-4 leukemia

Compound | growth (SK-MEL-2 melanoma) | growth (EKVX NSCLC) | growth (SN12C renal) | growth (UO-31 renal) | growth (TK-10 renal) | growth (ACHN renal) | growth (CAKI-1 renal) | growth (A498 renal) | growth (CCRF-CEM leukemia) | growth (MOLT-4 leukemia)
COc1ccc2[nH]c(C(=O)N3CCN(C(=O)OCc4ccc5c(Cl)cc(Cl)c(O)c5n4)CC3)cc2c1 | -77.2% (active) | -76.6% (active) | -83.8% (active) | -100% (active) | -99.2% (active) | -100% (active) | -95.6% (active) | -13.8% (active) | -9.25% (active) | -6.74% (active)
Cc1sc2nc(NCCc3c[nH]c4ccc(Cl)cc34)[nH]c(=O)c2c1C | 78.5% | 41.7% | 51.7% | 18.6% | 63.9% | 42.9% | 12% | 69.4% | 33.9% | 38.7%
COc1ccc(C2=C(Nc3ccc(C(=O)Nc4ccccc4)cc3)C(=O)N(C)C2=O)cc1 | 85.1% | 96.8% | 99.2% | 71.8% | 95.4% | 89.9% | 80.9% | 116% | 85.4% | 76.7%
COc1cc2oc(-c3cccc(NC(=O)c4ccccc4)c3)cc(=O)c2c(OC)c1OC | 76.8% | 103% | 76.2% | 51% | 91.3% | 61.6% | 87.2% | 59.4% | 45.7% | 40.7%
Nc1c(C(=O)Nc2ccccc2C(F)(F)F)sc2nc3c(cc12)CCC3 | 102% | 97.1% | 101% | 98% | 89.9% | 99.6% | 101% | 95.1% | 101% | 88.1%
Clc1ccc2c(c1)C(c1c[nH]c3ccccc13)(c1c[nH]c3ccccc13)CCO2 | -52% (active) | 81.9% | 85.3% | 54.2% | -43.1% (active) | 76.8% | 78.2% | 101% | 45.1% | 32.4%
CCNCCNc1cc(-c2ccc(C(F)(F)F)cc2)c(C#N)c2nc3ccccc3n12 | -47.6% (active) | -66% (active) | -62% (active) | -88.3% (active) | -67.3% (active) | -88.8% (active) | -96.9% (active) | -88.4% (active) | -42.9% (active) | -32.7% (active)
COc1ccc(-c2ccc(=O)oc2-c2cc(OC)c(OC)c(OC)c2)cc1O | 39.6% | 30.9% | 25.7% | 32.4% | 68% | 38.9% | -15.8% (active) | -39.7% (active) | 7.05% (active) | 2.3% (active)
O=C(Nc1cccc(Cl)c1)Nc1cccc(Cn2c(=O)[nH]c3ccc(Oc4ncccn4)cc3c2=O)c1 | 69.6% | 72.4% | 76% | 61.8% | 68.9% | 72.2% | 63.8% | 48.7% | 32.6% | 6.46% (active)
Cc1ccc(C)n1-c1ccccc1-n1c(C)ccc1C | 108% | 92.5% | 93.5% | 98.1% | 128% | 102% | 71.7% | 97.9% | 124% | 78.7%
Cc1nc2sc(C(=O)Nc3ccc(Br)cc3)c(N)c2cc1C(O)c1ccccc1 (stereo not given) | 81.5% | 55.3% | 68% | 62.1% | 85.4% | 72.4% | 65% | 51.9% | 43.4% | 26.2%
Fc1ccc(CNc2c3ccccc3nc3ccccc23)c(F)c1 | 99.7% | 45.5% | 37.2% | 30.3% | 61% | 23.4% | 35.3% | -4.38% (active) | 53.9% | 23.8%
COc1ccc(-c2nn(-c3cccc(Cl)c3)cc2-c2cc(-c3ccc(Br)cc3)nc(N)n2)cc1 | 99.7% | 92.3% | 92.7% | 76% | 104% | 103% | 77.3% | 81.6% | 92.7% | 88.3%
